Reference: PubChem BioAssay AID1159580 (chemical genetic matrix, 2015)
Out of some 5,500 compounds screened, about 2,000 (36%) were called active. Roughly 18% stayed inconclusive and do not appear here. The list shows a part of the results. Unmarked numbers belong to inactive results. Rule as the data show it: active = normalized growth mostly below about 0.91 (no sharp cut-off); inconclusive = no clear call, values can overlap the other calls; inactive = mostly above about 0.92.

Assay: chemical genetic growth profiling, strain panel (AID 1159580);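 also: tested at 20 µM; growth read once vehicle control cultures reached saturation at 30 °C; 1 = growth at the plate median or of vehicle wells; lower values mean less growth of the strain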
Settings: growth OD
[1] = S. cerevisiae deletion strains, locus YPL241C, strain CIN2, stronger effect = lower value

Q: Which results are given for `Cc1ccc(C(C)C)c(O)c1C(=O)O`?
A: normalized growth (S. cerevisiae deletion strains, locus YAL013W, strain DEP1, stronger effect = lower value): 0.993; normalized growth (S. cerevisiae deletion strains, locus YBR021W, strain FUR4, stronger effect = lower value): 0.912; normalized growth (S. cerevisiae deletion strains, locus YBR229C, strain ROT2, stronger effect = lower value): 0.986; normalized growth (S. cerevisiae deletion strains, locus YCL029C, strain bik1, stronger effect = lower value): 0.951; normalized growth (S. cerevisiae deletion strains, locus YDL035C, strain GPR1, stronger effect = lower value): 0.997; normalized growth (S. cerevisiae deletion strains, locus YDL074C, strain BRE1, stronger effect = lower value): 0.998; normalized growth (S. cerevisiae deletion strains, locus YDL101C, strain DUN1, stronger effect = lower value): 0.999; normalized growth (S. cerevisiae deletion strains, locus YDL134C, strain PPH21, stronger effect = lower value): 0.998; normalized growth (S. cerevisiae deletion strains, locus YDL185W, strain tfp1, stronger effect = lower value): 0.784 (active); normalized growth (S. cerevisiae deletion strains, locus YDL192W, strain arf1, stronger effect = lower value): 0.95; normalized growth (S. cerevisiae deletion strains, locus YDR101C, strain arx1, stronger effect = lower value): 0.971; normalized growth (S. cerevisiae deletion strains, locus YDR162C, strain NBP2, stronger effect = lower value): 0.977; normalized growth (S. cerevisiae deletion strains, locus YDR318W, strain mcm21, stronger effect = lower value): 0.96; normalized growth (S. cerevisiae deletion strains, locus YDR388W, stronger effect = lower value): 0.935; normalized growth (S. cerevisiae deletion strains, locus YDR502C, strain sam2, stronger effect = lower value): 0.957; normalized growth (S. cerevisiae deletion strains, locus YEL061C, strain CIN8, stronger effect = lower value): 0.981; normalized growth (S. cerevisiae deletion strains, locus YER110C, stronger effect = lower value): 0.959; normalized growth (S. cerevisiae deletion strains, locus YER155C, strain BEM2, stronger effect = lower value): 0.914 (active); normalized growth (S. cerevisiae deletion strains, locus YER167W, strain BCK2, stronger effect = lower value): 0.973; normalized growth (S. cerevisiae deletion strains, locus YGL078C, strain dbp3, stronger effect = lower value): 0.859 (active); normalized growth (S. cerevisiae deletion strains, locus YGL086W, strain mad1, stronger effect = lower value): 0.975; normalized growth (S. cerevisiae deletion strains, locus YGL248W, strain PDE1, stronger effect = lower value): 0.995; normalized growth (S. cerevisiae deletion strains, locus YGR078C, strain PAC10, stronger effect = lower value): 1; normalized growth (S. cerevisiae deletion strains, locus YGR135W, strain pre9, stronger effect = lower value): 0.975; normalized growth (S. cerevisiae deletion strains, locus YGR252W, strain gcn5, stronger effect = lower value): 0.919; normalized growth (S. cerevisiae deletion strains, locus YHR030C, strain SLT2, stronger effect = lower value): 0.97; normalized growth (S. cerevisiae deletion strains, locus YHR079C, strain IRE1 (second series), stronger effect = lower value): 0.936; normalized growth (S. cerevisiae deletion strains, locus YHR094C, strain hxt1, stronger effect = lower value): 0.923 (active); normalized growth (S. cerevisiae deletion strains, locus YHR129C, strain ARP1, stronger effect = lower value): 0.965; normalized growth (S. cerevisiae deletion strains, locus YHR200W, strain rpn10, stronger effect = lower value): 0.945; normalized growth (S. cerevisiae deletion strains, locus YIL066C, strain RNR3, stronger effect = lower value): 1.01; normalized growth (S. cerevisiae deletion strains, locus YIL073C, strain SPO22, stronger effect = lower value): 1; normalized growth (S. cerevisiae deletion strains, locus YIL125W, strain kgd1, stronger effect = lower value): 0.808 (active); normalized growth (S. cerevisiae deletion strains, locus YIR030C, strain dcg1, stronger effect = lower value): 0.949; normalized growth (S. cerevisiae deletion strains, locus YJL095W, strain BCK1, stronger effect = lower value): 0.992; normalized growth (S. cerevisiae deletion strains, locus YJL134W, strain LCB3, stronger effect = lower value): 0.955; normalized growth (S. cerevisiae deletion strains, locus YJL168C, strain set2, stronger effect = lower value): 0.921 (active); normalized growth (S. cerevisiae deletion strains, locus YJL187C, strain SWE1 (second series), stronger effect = lower value): 1.01; normalized growth (S. cerevisiae deletion strains, locus YJR043C, strain POL32, stronger effect = lower value): 0.981; normalized growth (S. cerevisiae deletion strains, locus YJR075W, strain HOC1, stronger effect = lower value): 0.998; normalized growth (S. cerevisiae deletion strains, locus YKL009W, strain mrt4, stronger effect = lower value): 0.897; normalized growth (S. cerevisiae deletion strains, locus YKL068W, stronger effect = lower value): 0.82 (active); normalized growth (S. cerevisiae deletion strains, locus YKL085W, strain MDH1 (second series), stronger effect = lower value): 0.83 (active); normalized growth (S. cerevisiae deletion strains, locus YKL085W, strain MDH1, stronger effect = lower value): 0.83 (active); normalized growth (S. cerevisiae deletion strains, locus YKL190W, strain CNB1, stronger effect = lower value): 0.987; normalized growth (S. cerevisiae deletion strains, locus YKR001C, strain vps1, stronger effect = lower value): 0.917; normalized growth (S. cerevisiae deletion strains, locus YLR039C, strain RIC1, stronger effect = lower value): 0.943; normalized growth (S. cerevisiae deletion strains, locus YLR058C, strain SHM2, stronger effect = lower value): 0.995; normalized growth (S. cerevisiae deletion strains, locus YLR102C, strain apc9, stronger effect = lower value): 0.918 (active); normalized growth (S. cerevisiae deletion strains, locus YLR262C, strain YPT6, stronger effect = lower value): 0.986; normalized growth (S. cerevisiae deletion strains, locus YLR268W, strain sec22, stronger effect = lower value): 0.96; normalized growth (S. cerevisiae deletion strains, locus YLR330W, strain CHS5, stronger effect = lower value): 0.947; normalized growth (S. cerevisiae deletion strains, locus YLR342W, strain FKS1 (second series), stronger effect = lower value): 0.973; normalized growth (S. cerevisiae deletion strains, locus YLR371W, strain rom2, stronger effect = lower value): 0.94; normalized growth (S. cerevisiae deletion strains, locus YLR418C, strain cdc73, stronger effect = lower value): 0.946; normalized growth (S. cerevisiae deletion strains, locus YML016C, strain PPZ1, stronger effect = lower value): 0.977; normalized growth (S. cerevisiae deletion strains, locus YML032C, strain rad52, stronger effect = lower value): 0.959; normalized growth (S. cerevisiae deletion strains, locus YML124C, strain tub3, stronger effect = lower value): 0.929 (active); normalized growth (S. cerevisiae deletion strains, locus YMR078C, strain ctf18, stronger effect = lower value): 0.916; normalized growth (S. cerevisiae deletion strains, locus YMR223W, strain ubp8, stronger effect = lower value): 0.972; normalized growth (S. cerevisiae deletion strains, locus YMR263W, strain SAP30, stronger effect = lower value): 0.989; normalized growth (S. cerevisiae deletion strains, locus YMR307W, strain GAS1, stronger effect = lower value): 0.967; normalized growth (S. cerevisiae deletion strains, locus YNL067W, strain RPL9B, stronger effect = lower value): 0.997; normalized growth (S. cerevisiae deletion strains, locus YNL128W, strain TEP1, stronger effect = lower value): 1.01; normalized growth (S. cerevisiae deletion strains, locus YNL233W, strain BNI4, stronger effect = lower value): 0.993; normalized growth (S. cerevisiae deletion strains, locus YNL250W, strain rad50, stronger effect = lower value): 0.848 (active); normalized growth (S. cerevisiae deletion strains, locus YNL271C, strain bni1, stronger effect = lower value): 0.831 (active); normalized growth (S. cerevisiae deletion strains, locus YNL298W, strain CLA4, stronger effect = lower value): 0.842 (active); normalized growth (S. cerevisiae deletion strains, locus YNL307C, strain MCK1, stronger effect = lower value): 0.928; normalized growth (S. cerevisiae deletion strains, locus YNR052C, strain pop2, stronger effect = lower value): 0.951; normalized growth (S. cerevisiae deletion strains, locus YOL006C, strain TOP1, stronger effect = lower value): 0.977; normalized growth (S. cerevisiae deletion strains, locus YOL012C, strain htz1): 1.59; normalized growth (S. cerevisiae deletion strains, locus YOL147C, strain pex11, stronger effect = lower value): 0.937; normalized growth (S. cerevisiae deletion strains, locus YOR061W, strain CKA2, stronger effect = lower value): 0.989; normalized growth (S. cerevisiae deletion strains, locus YOR069W, strain VPS5, stronger effect = lower value): 0.974; normalized growth (S. cerevisiae deletion strains, locus YOR136W, strain idh2, stronger effect = lower value): 0.979; normalized growth (S. cerevisiae deletion strains, locus YOR144C, strain elg1, stronger effect = lower value): 0.928 (active); normalized growth (S. cerevisiae deletion strains, locus YOR184W, strain ser1, stronger effect = lower value): 0.962; normalized growth (S. cerevisiae deletion strains, locus YOR316C, strain cot1, stronger effect = lower value): 0.93; normalized growth [1]: 0.971; normalized growth (S. cerevisiae deletion strains, locus YPR119W, strain clb2, stronger effect = lower value): 0.918 (active); normalized growth (S. cerevisiae deletion strains, locus YPR141C, strain kar3, stronger effect = lower value): 0.797 (active); normalized growth (S. cerevisiae deletion strains, locus YPR163C, strain tif3, stronger effect = lower value): 0.908 (active); normalized growth (S. cerevisiae deletion strains, locus YPR167C, strain met16, stronger effect = lower value): 0.936; normalized growth (S. cerevisiae deletion strains, strain wtn01, stronger effect = lower value): 0.955; normalized growth (S. cerevisiae strains, strain wild type, stronger effect = lower value): 0.988

Q: What does the source list for `CP(=O)(O)CCCN`?
A: normalized growth (S. cerevisiae deletion strains, locus YAL040C, strain CLN3, stronger effect = lower value): 1; normalized growth (S. cerevisiae deletion strains, locus YCL061C, strain MRC1 (second series), stronger effect = lower value): 1; normalized growth (S. cerevisiae deletion strains, locus YDR150W, strain NUM1, stronger effect = lower value): 0.983; normalized growth (S. cerevisiae deletion strains, locus YER002W, strain NOP16, stronger effect = lower value): 0.994; normalized growth (S. cerevisiae deletion strains, locus YNL153C, strain GIM3, stronger effect = lower value): 0.99; normalized growth (S. cerevisiae deletion strains, locus YNL175C, strain NOP13, stronger effect = lower value): 0.996; normalized growth (S. cerevisiae deletion strains, locus YNL197C, strain WHI3, stronger effect = lower value): 1.02; normalized growth (S. cerevisiae deletion strains, locus YNL224C, strain SQS1, stronger effect = lower value): 0.98; normalized growth (S. cerevisiae deletion strains, locus YOR083W, strain WHI5 (second series), stronger effect = lower value): 1.01; normalized growth [1]: 0.989
